Targets with a hit are over-represented here; the source holds about 8,800 in all. About 0.5% of all pairs of compound and target were hits.
Legend:
Experiment in all cases: log2 fold change, soluble protein after heating vs DMSO (PISA); higher = thermal stabilisation; K562 lysate, 10 uM; active = over 0.2 and 3.5 SD of the protein, either way, in both replicates (recomputed)
vemurafenib = compound: CCCS(=O)(=O)Nc1ccc(F)c(C(=O)c2c[nH]c3ncc(-c4ccc(Cl)cc4)cc23)c1F [vemurafenib]
Outline: (§1)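 Dounce homogenisation of K562 pellets in PBS pH 7.4 with 1 mM MgCl2 produced a crude extract, used at 1 mg/mL protein. Exposure to 10 μM compound lasted 30 min, and aliquots were then heated for 3 min across 48°C-58°C, pooled and brought to 0.5% NP-40 at 4°C. The supernatant after 21,000xg for 90 min was quantified by TMTpro 16plex LC-MS/MS with channel sums equalised. Duplicate values are given as log-two fold change in thermal stability relative to solvent controls.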

[1] = compound: CCCS(=O)(=O)Nc1ccc(F)c(C(=O)c2c[nH]c3ncc(Cl)cc23)c1F
Outline: as §1

barasertib = compound: CCN(CCCOc1ccc2c(Nc3cc(CC(=O)Nc4cccc(F)c4)[nH]n3)ncnc2c1)CCOP(=O)(O)O [barasertib]
Outline: as §1

[2] = compound: CC[C@@H]1C(=O)N(C)c2cnc(Nc3ccc(C(=O)NC4CCN(C)CC4)cc3OC)nc2N1C1CCCC1
Outline: as §1

volasertib = compound: CC[C@@H]1C(=O)N(C)c2cnc(Nc3ccc(C(=O)N[C@H]4CC[C@H](N5CCN(CC6CC6)CC5)CC4)cc3OC)nc2N1C(C)C [volasertib]
Outline: as §1

[3] = compound: CCn1c(C(=O)N(C2CC2)C2CC2)cc2c3c(ncn3C)c(Nc3cc(C)n(C)n3)nc21
Outline: as §1

[4] = compound: CCn1cc(-c2ccnc3[nH]c(-c4cccc(CN(C)C)c4)cc23)c(-c2ccc(NC(=O)N(C)C)cc2)n1
Outline: as §1

[5] = compound: CN1CCC(CNc2ccc3ncc(-c4cccc(OC(F)(F)F)c4)n3n2)CC1
Outline: as §1

saracatinib = compound: CN1CCN(CCOc2cc(OC3CCOCC3)c3c(Nc4c(Cl)ccc5c4OCO5)ncnc3c2)CC1 [saracatinib]
Outline: as §1

sotrastaurin = compound: CN1CCN(c2nc(C3=C(c4c[nH]c5ccccc45)C(=O)NC3=O)c3ccccc3n2)CC1 [sotrastaurin]
Outline: as §1

Measured: log2 fold change

ADD1 isoform 4 (UniProt P35611)
Chain of UniProt P35611 (P35611 whole entry, looked up): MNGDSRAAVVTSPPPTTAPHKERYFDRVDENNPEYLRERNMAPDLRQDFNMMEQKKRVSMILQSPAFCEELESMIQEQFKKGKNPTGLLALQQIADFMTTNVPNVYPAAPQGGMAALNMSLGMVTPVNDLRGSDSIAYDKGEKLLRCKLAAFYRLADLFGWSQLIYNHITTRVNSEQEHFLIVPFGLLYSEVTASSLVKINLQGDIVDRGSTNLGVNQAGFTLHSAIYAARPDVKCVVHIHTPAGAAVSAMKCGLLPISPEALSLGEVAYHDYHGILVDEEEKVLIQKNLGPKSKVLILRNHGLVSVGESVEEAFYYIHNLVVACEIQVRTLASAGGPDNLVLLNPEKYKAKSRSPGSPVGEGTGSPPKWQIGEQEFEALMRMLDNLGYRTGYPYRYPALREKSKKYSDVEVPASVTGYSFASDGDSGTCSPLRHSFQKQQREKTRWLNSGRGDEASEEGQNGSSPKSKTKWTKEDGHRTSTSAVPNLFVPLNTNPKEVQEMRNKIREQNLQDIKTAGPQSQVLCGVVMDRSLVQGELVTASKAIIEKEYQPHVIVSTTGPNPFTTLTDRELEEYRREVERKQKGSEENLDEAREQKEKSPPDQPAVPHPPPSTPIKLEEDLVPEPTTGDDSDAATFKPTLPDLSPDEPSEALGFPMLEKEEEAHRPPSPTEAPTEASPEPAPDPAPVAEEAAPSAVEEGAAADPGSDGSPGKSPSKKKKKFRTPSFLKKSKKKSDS
inactive: vemurafenib 0.061 | [1] -0.003 | barasertib -0.089 | [2] 0.164 | volasertib 0.061 | [3] -0.345 | [4] -0.61 | [5] 0.397 | saracatinib 0.083

ACACB (UniProt O00763)
inactive: vemurafenib 0.012 | [1] 0.028 | barasertib 0.024 | [2] -0.113 | volasertib -0.11 | [3] 0.038 | [4] -0.14 | [5] 0.027 | saracatinib 0.018 | sotrastaurin 0.037

ABHD12 isoform 2 (UniProt Q8N2K0)
Chain of UniProt Q8N2K0 (Q8N2K0 whole entry, looked up): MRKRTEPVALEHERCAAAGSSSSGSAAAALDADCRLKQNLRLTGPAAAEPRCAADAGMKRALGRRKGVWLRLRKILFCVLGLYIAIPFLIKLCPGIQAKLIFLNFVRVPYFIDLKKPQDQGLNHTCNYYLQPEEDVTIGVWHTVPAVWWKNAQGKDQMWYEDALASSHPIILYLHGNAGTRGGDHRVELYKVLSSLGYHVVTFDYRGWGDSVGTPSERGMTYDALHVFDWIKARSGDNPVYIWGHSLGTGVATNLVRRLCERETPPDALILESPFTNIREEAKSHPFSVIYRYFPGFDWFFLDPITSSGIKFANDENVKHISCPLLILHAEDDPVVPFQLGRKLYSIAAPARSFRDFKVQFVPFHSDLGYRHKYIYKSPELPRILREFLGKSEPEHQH
inactive: vemurafenib -0.049 | [1] 0.077 | barasertib -0.015 | [2] 0.034 | volasertib 0.006 | [3] -0.055 | [4] 0.119 | [5] -0.111 | saracatinib -0.039 | sotrastaurin 0.018

AKR1B1 (UniProt P15121)
inactive: vemurafenib 0.006 | [1] 0.024 | barasertib 0.02 | [2] 0.072 | volasertib -0.015 | [3] 0.008 | [4] -0.054 | [5] 0.116 | saracatinib 0.065 | sotrastaurin -0.012

ACIN1 isoform 5 (UniProt Q9UKV3)
inactive: vemurafenib 0.014 | [1] 0.024 | barasertib 0.009 | [2] -0.016 | volasertib 0 | [3] -0.018 | [4] 0.067 | [5] -0.01 | saracatinib 0.006 | sotrastaurin 0.014

APOBEC3C (UniProt Q9NRW3)
Chain of UniProt Q9NRW3 (Q9NRW3 whole entry, looked up): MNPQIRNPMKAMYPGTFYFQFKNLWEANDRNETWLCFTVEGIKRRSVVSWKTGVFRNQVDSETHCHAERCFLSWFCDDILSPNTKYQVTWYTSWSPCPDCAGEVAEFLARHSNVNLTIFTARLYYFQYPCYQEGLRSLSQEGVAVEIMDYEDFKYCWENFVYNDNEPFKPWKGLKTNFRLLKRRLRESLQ
inactive: vemurafenib -0.027 | [1] 0.021 | barasertib -0.006 | [2] 0.075 | volasertib -0.014 | [3] -0.081 | [4] -0.038 | [5] 0.034 | saracatinib 0.018 | sotrastaurin 0.114

ARMCX3 (UniProt Q9UH62)
inactive: vemurafenib -0.024 | [1] 0.027 | barasertib 0.102 | [2] -0.033 | volasertib -0.045 | [3] 0.021 | [4] -0.01 | [5] -0.049 | saracatinib 0.012 | sotrastaurin 0.016

AMD1 (UniProt P17707)
Chain of UniProt P17707 (P17707 whole entry, looked up): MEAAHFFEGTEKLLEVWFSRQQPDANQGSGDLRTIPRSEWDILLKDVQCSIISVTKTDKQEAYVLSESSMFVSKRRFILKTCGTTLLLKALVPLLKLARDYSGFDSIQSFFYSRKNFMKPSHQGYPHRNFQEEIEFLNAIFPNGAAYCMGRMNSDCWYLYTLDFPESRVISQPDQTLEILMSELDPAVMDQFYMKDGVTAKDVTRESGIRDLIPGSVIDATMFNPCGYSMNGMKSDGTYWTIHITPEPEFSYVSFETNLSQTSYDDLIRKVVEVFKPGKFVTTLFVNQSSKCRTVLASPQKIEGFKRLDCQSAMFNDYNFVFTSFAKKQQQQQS
inactive: vemurafenib 0.096 | [1] -0.01 | barasertib 0.064 | [2] 0.036 | volasertib -0.014 | [3] 0.117 | [4] -0.129 | [5] 0.127 | saracatinib 0.013 | sotrastaurin -0.002

ALG13 (UniProt Q9NP73)
inactive: vemurafenib 0.014 | [1] 0.015 | barasertib 0.054 | [2] 0.041 | volasertib -0.041 | [3] -0.016 | [4] -0.14 | [5] 0.086 | saracatinib 0.023 | sotrastaurin 0.017

AMMECR1 (UniProt Q9Y4X0)
Chain of UniProt Q9Y4X0 (Q9Y4X0 whole entry, looked up): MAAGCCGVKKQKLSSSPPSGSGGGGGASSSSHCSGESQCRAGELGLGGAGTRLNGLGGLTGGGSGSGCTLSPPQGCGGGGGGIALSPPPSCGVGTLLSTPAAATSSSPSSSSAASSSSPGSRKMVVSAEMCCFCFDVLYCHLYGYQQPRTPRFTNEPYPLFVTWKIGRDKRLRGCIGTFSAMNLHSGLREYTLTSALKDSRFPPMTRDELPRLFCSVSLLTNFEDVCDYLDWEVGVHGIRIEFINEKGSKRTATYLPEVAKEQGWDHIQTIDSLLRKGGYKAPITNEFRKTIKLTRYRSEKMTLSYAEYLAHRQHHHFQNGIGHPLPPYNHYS
inactive: vemurafenib 0.067 | [1] 0 | barasertib 0.008 | [2] -0.019 | volasertib -0.03 | [3] -0.026 | [4] -0.012 | [5] 0.032 | saracatinib 0 | sotrastaurin 0.008

ANXA5 (UniProt P08758)
Chain of UniProt P08758 (P08758 whole entry, looked up): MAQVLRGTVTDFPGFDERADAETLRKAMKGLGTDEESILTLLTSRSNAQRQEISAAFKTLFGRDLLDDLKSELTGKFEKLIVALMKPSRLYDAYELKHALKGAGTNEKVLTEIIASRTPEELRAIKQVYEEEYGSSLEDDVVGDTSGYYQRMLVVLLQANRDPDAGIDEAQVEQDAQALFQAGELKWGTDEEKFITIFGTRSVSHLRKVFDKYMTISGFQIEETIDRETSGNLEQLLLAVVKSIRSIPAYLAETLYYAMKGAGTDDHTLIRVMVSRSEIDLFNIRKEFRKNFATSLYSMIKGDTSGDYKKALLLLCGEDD
inactive: vemurafenib -0.034 | [1] -0.011 | barasertib 0.003 | [2] -0.073 | volasertib -0.001 | [3] 0.059 | [4] 0.022 | [5] -0.064 | saracatinib -0.008 | sotrastaurin 0.024

ACSL1 (UniProt P33121)
inactive: vemurafenib 0.021 | [1] 0.023 | barasertib 0.046 | [2] -0.054 | volasertib -0.1 | [3] 0.038 | [4] -0.014 | [5] -0.242 | saracatinib -0.066 | sotrastaurin -0.002

ABHD17A isoform 2 (UniProt Q96GS6)
Chain of UniProt Q96GS6 (Q96GS6 whole entry, looked up): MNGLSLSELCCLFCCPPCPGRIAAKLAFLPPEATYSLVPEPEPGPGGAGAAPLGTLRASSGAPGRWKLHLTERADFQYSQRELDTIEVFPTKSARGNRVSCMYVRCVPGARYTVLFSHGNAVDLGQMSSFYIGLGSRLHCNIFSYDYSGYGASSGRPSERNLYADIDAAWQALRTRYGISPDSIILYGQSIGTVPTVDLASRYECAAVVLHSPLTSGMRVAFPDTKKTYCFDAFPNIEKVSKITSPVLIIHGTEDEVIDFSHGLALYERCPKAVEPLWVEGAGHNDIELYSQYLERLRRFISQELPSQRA
inactive: vemurafenib -0.007 | [1] -0.08 | barasertib 0.007 | [2] 0.036 | volasertib 0.012 | [3] 0.022 | [4] 0.001 | [5] 0.013 | saracatinib -0.027 | sotrastaurin -0.05

ABHD11 (UniProt Q8NFV4)
Chain of UniProt Q8NFV4 (Q8NFV4 whole entry, looked up): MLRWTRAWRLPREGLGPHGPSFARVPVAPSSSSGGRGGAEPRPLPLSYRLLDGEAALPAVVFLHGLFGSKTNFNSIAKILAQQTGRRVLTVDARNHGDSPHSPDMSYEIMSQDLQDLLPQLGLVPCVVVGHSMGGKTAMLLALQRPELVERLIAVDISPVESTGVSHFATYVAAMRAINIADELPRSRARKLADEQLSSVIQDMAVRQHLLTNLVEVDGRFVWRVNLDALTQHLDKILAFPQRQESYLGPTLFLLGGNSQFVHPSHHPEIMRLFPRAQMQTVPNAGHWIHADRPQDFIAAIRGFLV
inactive: vemurafenib 0.062 | [1] -0.051 | barasertib 0.093 | [2] -0.029 | volasertib -0.082 | [3] 0.028 | [4] -0.109 | [5] 0.024 | saracatinib -0.026 | sotrastaurin -0.016

ACADS (UniProt P16219)
Chain of UniProt P16219 (P16219 whole entry, looked up): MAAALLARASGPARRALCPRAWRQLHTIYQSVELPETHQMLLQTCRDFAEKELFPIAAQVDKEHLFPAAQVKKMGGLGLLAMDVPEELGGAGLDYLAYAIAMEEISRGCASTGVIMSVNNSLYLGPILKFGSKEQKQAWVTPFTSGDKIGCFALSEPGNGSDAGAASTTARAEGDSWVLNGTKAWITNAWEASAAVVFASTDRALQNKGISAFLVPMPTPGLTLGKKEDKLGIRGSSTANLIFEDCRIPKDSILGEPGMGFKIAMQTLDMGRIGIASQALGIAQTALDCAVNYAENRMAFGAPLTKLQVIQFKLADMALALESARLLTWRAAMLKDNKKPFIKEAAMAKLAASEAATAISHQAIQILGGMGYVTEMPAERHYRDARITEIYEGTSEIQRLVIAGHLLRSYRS
inactive: vemurafenib 0.023 | [1] 0.017 | barasertib 0.006 | [2] -0.039 | volasertib -0.016 | [3] -0.02 | [4] 0.016 | [5] 0.003 | saracatinib -0.026 | sotrastaurin -0.026

ADD1 isoform 3 (UniProt P35611)
inactive: vemurafenib -0.025 | [1] -0.002 | barasertib -0.001 | [2] 0.036 | volasertib 0.007 | [3] -0.002 | [4] -0.013 | [5] 0.054 | saracatinib 0.002 | sotrastaurin 0

ABHD17B (UniProt Q5VST6)
inactive: vemurafenib 0.051 | [1] -0.002 | barasertib -0.073 | [2] 0.234 | volasertib 0.094 | [3] -0.034 | [4] 0.08 | [5] 0.054 | saracatinib 0.092 | sotrastaurin -0.002

ACOX1 isoform 2 (UniProt Q15067)
inactive: vemurafenib 0.017 | [1] 0.003 | barasertib -0.029 | [2] 0.015 | volasertib 0.053 | [3] -0.026 | [4] -0.038 | [5] 0.1 | saracatinib -0.014 | sotrastaurin 0.004

ARHGAP6 (UniProt O43182)
inactive: vemurafenib 0.074 | [1] 0.038 | barasertib 0.116 | [2] -0.038 | volasertib -0.107 | [3] -0.014 | [4] 0.072 | [5] -0.139 | saracatinib 0.031 | sotrastaurin -0.049

AK2 (UniProt P54819)
inactive: vemurafenib 0.014 | [1] 0.062 | barasertib -0.013 | [2] 0.029 | volasertib 0.013 | [3] -0.009 | [4] 0.119 | [5] -0.008 | saracatinib -0.015 | sotrastaurin -0.038

ACADM isoform 2 (UniProt P11310)
Chain of UniProt P11310 (P11310 whole entry, looked up): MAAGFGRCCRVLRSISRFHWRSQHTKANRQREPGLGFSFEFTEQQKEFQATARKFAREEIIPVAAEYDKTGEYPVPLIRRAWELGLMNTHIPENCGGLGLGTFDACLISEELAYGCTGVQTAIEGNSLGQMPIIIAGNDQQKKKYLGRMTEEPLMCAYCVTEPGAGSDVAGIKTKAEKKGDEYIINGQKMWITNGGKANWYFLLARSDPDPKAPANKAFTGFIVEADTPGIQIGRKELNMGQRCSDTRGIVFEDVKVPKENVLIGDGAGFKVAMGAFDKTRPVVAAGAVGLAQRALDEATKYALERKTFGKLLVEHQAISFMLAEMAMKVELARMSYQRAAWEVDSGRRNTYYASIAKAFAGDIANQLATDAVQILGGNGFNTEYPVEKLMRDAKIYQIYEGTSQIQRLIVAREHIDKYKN
active: sotrastaurin 0.67
inactive: vemurafenib 0.02 | [1] -0.011 | barasertib 0.069 | [2] 0.001 | volasertib -0.062 | [3] -0.051 | [4] -0.031 | [5] -0.046 | saracatinib -0.023

ALKBH4 (UniProt Q9NXW9)
inactive: vemurafenib 0.061 | [1] 0.018 | barasertib 0.086 | [2] -0.133 | volasertib -0.068 | [3] 0.074 | [4] 0.025 | [5] 0 | saracatinib -0.019 | sotrastaurin 0.036

ARFGAP1 (UniProt Q8N6T3)
inactive: vemurafenib 0.063 | [1] -0.01 | barasertib 0.225 | [2] 0.204 | volasertib -0.02 | [3] 0.171 | [4] 0.001 | [5] 0.029 | saracatinib 0.056 | sotrastaurin -0.07

APAF1 (UniProt O14727)
inactive: vemurafenib -0.014 | [1] -0.012 | barasertib 0.073 | [2] -0.087 | volasertib -0.056 | [3] 0.001 | [4] 0.115 | [5] -0.012 | saracatinib -0.028 | sotrastaurin 0.015

ANAPC7 (UniProt Q9UJX3)
inactive: vemurafenib -0.026 | [1] 0.033 | barasertib -0.02 | [2] -0.035 | volasertib -0.029 | [3] 0.016 | [4] -0.022 | [5] -0.03 | saracatinib 0.025 | sotrastaurin -0.001

AKAP11 (UniProt Q9UKA4)
inactive: vemurafenib -0.272 | [1] -0.029 | barasertib 0.082 | [2] 0.051 | volasertib 0.038 | [3] -0.055 | [4] 0.044 | [5] -0.024 | saracatinib 0.028 | sotrastaurin -0.103

AARS2 (UniProt Q5JTZ9)
Chain of UniProt Q5JTZ9 (Q5JTZ9 whole entry, looked up): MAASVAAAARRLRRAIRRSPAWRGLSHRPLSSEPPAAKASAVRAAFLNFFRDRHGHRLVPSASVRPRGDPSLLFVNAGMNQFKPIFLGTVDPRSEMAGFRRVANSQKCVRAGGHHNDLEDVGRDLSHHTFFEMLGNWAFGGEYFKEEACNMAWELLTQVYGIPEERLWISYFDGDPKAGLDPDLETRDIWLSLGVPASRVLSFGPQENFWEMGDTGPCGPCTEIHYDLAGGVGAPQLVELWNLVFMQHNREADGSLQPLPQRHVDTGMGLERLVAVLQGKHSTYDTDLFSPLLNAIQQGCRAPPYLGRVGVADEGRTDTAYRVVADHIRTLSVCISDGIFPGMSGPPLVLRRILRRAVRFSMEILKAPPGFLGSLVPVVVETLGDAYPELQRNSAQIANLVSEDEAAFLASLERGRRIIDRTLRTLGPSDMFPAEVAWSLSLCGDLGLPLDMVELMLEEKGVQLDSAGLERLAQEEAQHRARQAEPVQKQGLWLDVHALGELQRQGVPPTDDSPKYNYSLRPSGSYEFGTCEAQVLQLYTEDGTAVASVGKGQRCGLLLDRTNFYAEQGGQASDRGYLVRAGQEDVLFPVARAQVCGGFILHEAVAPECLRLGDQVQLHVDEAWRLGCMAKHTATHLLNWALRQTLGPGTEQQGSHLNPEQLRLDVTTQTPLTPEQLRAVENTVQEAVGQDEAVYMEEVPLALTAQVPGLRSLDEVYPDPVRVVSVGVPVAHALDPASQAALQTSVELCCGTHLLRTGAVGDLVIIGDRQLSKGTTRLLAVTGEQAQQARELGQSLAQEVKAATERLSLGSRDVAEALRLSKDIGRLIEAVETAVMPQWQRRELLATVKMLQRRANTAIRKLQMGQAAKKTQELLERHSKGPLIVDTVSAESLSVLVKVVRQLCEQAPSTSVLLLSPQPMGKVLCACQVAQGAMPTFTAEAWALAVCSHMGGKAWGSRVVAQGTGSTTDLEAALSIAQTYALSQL
inactive: vemurafenib 0.041 | [1] -0.052 | barasertib 0.029 | [2] -0.055 | volasertib -0.037 | [3] 0.027 | [4] 0.027 | [5] -0.053 | saracatinib 0.003 | sotrastaurin 0.031

ASPH (UniProt Q12797)
inactive: vemurafenib 0.009 | [1] 0.009 | barasertib -0.001 | [2] 0.03 | volasertib 0.002 | [3] -0.018 | [4] 0.011 | [5] -0.024 | saracatinib 0.055 | sotrastaurin 0.01

AKAP8L (UniProt Q9ULX6)
inactive: vemurafenib -0.003 | [1] 0.033 | barasertib -0.066 | [2] -0.036 | volasertib -0.042 | [3] 0.019 | [4] -0.042 | [5] -0.01 | saracatinib 0.002 | sotrastaurin 0.013

ANLN (UniProt Q9NQW6)
inactive: vemurafenib -0.012 | [1] 0.019 | barasertib 0.003 | [2] 0.01 | volasertib -0.014 | [3] -0.035 | [4] -0.067 | [5] -0.014 | saracatinib 0.002 | sotrastaurin 0.009
